Bioassay records (PubChem BioAssay)
TSG101-PTAP inh: blocks PTAP/TSG101 interaction to inhibit HIV-1 budding; Q99816; Fluorescence polarization, FITC-PTAP peptide / Tsg101 binding; Potency, µM (titrated, usually from 115 µM), without a hit: top-dose activity change, negative = inhibition, most hits filed as inhibitors; 340,000 tested, under 10 active; active = well fitted inhibition curve with a large enough effect in the main read-out, with a control signal flat, not every such curve was filed as active; inconclusive = small, poorly fitted or top-dose-only effect, or effect the other way, or a change in a side signal; inactive = no such curve, though single readings can be large or run the other way; also: % of control where 0% means no effect
Target sequence (Q99816 whole entry, looked up): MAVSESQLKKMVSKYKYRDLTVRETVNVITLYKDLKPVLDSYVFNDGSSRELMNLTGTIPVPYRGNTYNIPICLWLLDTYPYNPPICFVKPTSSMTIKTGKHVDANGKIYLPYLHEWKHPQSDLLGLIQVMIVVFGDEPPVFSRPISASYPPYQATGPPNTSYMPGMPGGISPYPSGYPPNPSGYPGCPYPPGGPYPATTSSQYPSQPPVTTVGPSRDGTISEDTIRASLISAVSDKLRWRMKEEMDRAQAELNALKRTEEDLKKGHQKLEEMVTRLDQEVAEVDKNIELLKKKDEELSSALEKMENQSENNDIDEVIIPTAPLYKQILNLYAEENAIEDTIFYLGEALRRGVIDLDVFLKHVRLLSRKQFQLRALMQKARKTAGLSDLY
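Compounds were pin-transferred onto Tsg101 binding domain (10 uM final) in HEPES pH 7.5 buffer, then FITC-PTAP peptide was added at 50 nM final. After 20 min at RT, polarization reported peptide displacement across a qHTS concentration series.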
ClpP mod: qHTS Assay for Activators of ClpP | Potency, µM (top dose mostly 57.5 µM), inactives show top-dose activity change, negative = active | purified B. subtilis ClpP, FRET peptide cleavage, 20 min | AID 651965, 2013 | actives 1.9% (n = 340,000) | ATP-dependent Clp protease proteolytic subunit (Bacillus subtilis (strain 168)), P80244; active = well fitted falling curve with a large enough effect; inconclusive = small, poorly fitted or top-dose-only effect; inactive = no such curve, though single readings can be large or run the other way; also: the source files actives as falling curves though it sought activators and does not explain the sign; nearly all actives have a fitted effect of over 65% in size
Target sequence (P80244 whole entry, looked up): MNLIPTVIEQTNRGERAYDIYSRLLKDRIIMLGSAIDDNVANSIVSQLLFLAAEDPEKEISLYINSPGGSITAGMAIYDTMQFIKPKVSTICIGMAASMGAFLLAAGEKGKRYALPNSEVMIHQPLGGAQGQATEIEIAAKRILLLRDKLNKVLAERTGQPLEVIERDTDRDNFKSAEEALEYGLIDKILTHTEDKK
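ClpP 10 microg/mL final, pH 8 Tris/KCl buffer with BSA, glycerol, Tween-20; compound pinned in; FRET-FV substrate; RT 20 min; Ex320/Em430; ΔFRET vs ADEP 5.8 microM, DMSO, no enzyme.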
TDP1 inh: blocks human tyrosyl-DNA phosphodiesterase 1 | recombinant TDP1, AlphaScreen DNA substrate cleavage | Potency, µM (highest dose often 130 µM), for inactives: at the top dose activity change, negative = inhibition, actives largely listed as inhibitors | actives 0.28% (n = 350,000) | Q9NUW8 | AID 485290; active = well fitted curve in the direction sought with a large enough effect; inconclusive = small, poorly fitted or top-dose-only effect, or another doubt; inactive = no such curve, though single readings can be large; an effect the other way counts as inactive or inconclusive; also: % is scaled to controls: 0 for no effect and ±100 for the full control effect; nearly all actives have a fitted effect of over 40% in size
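Signal: AlphaScreen proximity between streptavidin donor and anti-FITC acceptor beads on intact substrate. Reaction: Tdp1 1 nM, substrate 15 nM final, 5 min RT after 15 min compound preincubation.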
Rango complex inh: inhibitors of Rango-importin beta complex formation; Q14974; Rango CFP/YFP FRET sensor + importin beta, 45 min; Potency, µM (titrated, usually from 92.2 µM), for inactives: at the top dose inhibition of complex formation; actives 0.031% (n = 340,000);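 also: 0% = DMSO wells and 100% = buffer wells lacking importin beta; nearly all actives have a fitted effect of over 15% in size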
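FRET biosensor (snurportin 1 IBB flanked by EYFP and cerulean), 50 nM, with compound 5 min, then 0.125 microM importin beta in PBS, 1 mM DTT, 0.02% Tween-20, 0.1% BSA. CFP/YFP ratio read after 45 min at room temperature; pre-read flags interference.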
12-LOX inh: blocks human arachidonate 12S-lipoxygenase; P18054; purified 12hLO, xylenol orange hydroperoxide absorbance; Potency, µM (series often up to 108 µM), inactives show at the highest dose activity change, negative = inhibition, hits mostly inhibitors; actives 1.1% (n = 580,000); active = well fitted curve in the direction sought with a large enough effect; inconclusive = small, poorly fitted or top-dose-only effect, or another doubt; inactive = no such curve, though single readings can be large; an effect the other way counts as inactive or inconclusive; also: % is scaled to controls: 0 for no effect and ±100 for the full control effect
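Purified human 12hLO at 150 nM in 25 mM Hepes, 0.01% Triton X-100, pH 7.0, preincubated 15 min at room temperature with compound. Reaction started with 40 uM arachidonic acid, 30 min at room temperature. Hydroperoxide measured by Fe-xylenol orange, 573/405 nm absorbance ratio.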
Rango dissoc inh: inhibition of RanGTP-driven Rango-importin beta dissociation. actives 0.071% (n = 340,000). Potency, µM (doses to about 46.1 µM), for the others: top-dose activity change, negative = inhibition. Biochemical FRET Rango-importin beta, RanGTP-induced dissociation; also: % of control where 0% means no effect; nearly all actives have a fitted effect of over 45% in size
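Rango/importin beta premix (0.1/0.25 uM final), PBS + 1 mM DTT + 0.02% Tween-20 + 0.1% BSA; cpd 5 min RT; FRET pre-read; + RanGTP-RCC1 (0.6 uM Ran, 2 mM GTP, 0.2 uM RCC1); 45 min RT; FRET post-read, ex 430, em 486/530 nm.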
Starred values were filed as active, the others as inactive; u = inconclusive; x = not tested or not shown; ! = not active in a repeat; [ ] = another dose, or the depositor's remark. Compounds with a hit are over-represented: about 2.4% of the library has one in this group of screens. Unless noted, calls follow the shape of the full dose curve. Potency is read from the fitted curve at half-maximal effect.

SMILES | TSG101-PTAP inh | ClpP mod | TDP1 inh | Rango complex inh | 12-LOX inh | Rango dissoc inh
Fc1ccc(-c2csc(Nc3ccccn3)n2)c(F)c1 | -1% | -4% | 5% | 0% | -59% | 7%
NC(=O)c1cccc2c1-c1ccccc1/C2=N/NC(N)=S | -3% | -1% | x | 2% | u | 6%
Cc1cc(C=O)cc(C)c1O | x | x | x | x | -31% | x
N#Cc1c(N2CCCC2)nc(N)c2c(N)nc(N3CCCC3)cc12 | -5% | 7.9µM* | 10% | u | -3% | -29%
CC(=O)c1ccc2c(c1)Nc1ccccc1S2 | -6% | 32µM* | 7% | 3% | 0% | 6%
Cc1ccc2[nH]c3c(c2c1)CCCC3=O | -3% | u | 6% | 7% | 14% | -1%
O=C(/C=C1\C(=O)Nc2ccccc21)/C=C1\C(=O)Nc2ccccc21 | -3% | -6% | 3% | u | 8.9µM* | -23%
COC(=O)C1=CN(Cc2ccc(OC)cc2)C=C(C(=O)OC)C1c1cccs1 | -2% | x | x | -4% | u | -7%
O=C(CC12CC3CC(CC(C3)C1)C2)NC(=S)NCc1ccco1 | -3% | 0% | -5% | 14% | 28µM* | -11%
CC(C)=C1C(=O)NN(c2ccc(F)c(Cl)c2)C1=O | x | -3% | 3% | -3% | 10µM* | -16%
Cc1ccc(O)c(/C=N/NC(=O)Cc2ccc(Cl)cc2)c1 | 0% | 1% | x | -1% | -24% | 17%
c1ccc(Cc2c(-c3ccccc3)nc3c4ccccc4ccn23)cc1 | x | 32µM* | x | x | u | x
Cc1ccc(CN2CCCC(COc3ccccc3C(=O)N3CCOCC3)C2)cc1C (stereo unspecified) | x | x | x | x | 17% | x
O=C(Nc1ccccc1)c1cc2cc(Cl)ccc2[nH]1 | x | x | x | x | -14% | x
C=CC1=C(C(=O)O)N2C(=O)[C@@H](NC(=O)/C(=N\OCC(=O)O)c3csc(N)n3)[C@@H]2SC1 | x | x | 14µM* | x | x | x
O=C(N/N=C/c1cn(-c2ccccc2)nc1-c1ccc2c(c1)OCCO2)c1ccncc1 | 6% | x | 50µM* | -4% | 10% | 2%
CCOC(=O)C1CC1CN1CCCCC12Cc1ccccc1CNC2=O (stereo unspecified) | x | x | x | x | 0%[6.33 µM] | x
COC(=O)C1=CN(C2CC2)C=C(C(=O)OC)C1c1ccccc1OC | 0% | 32µM* | 2% | u | u | u
Cc1ccc(CNc2nc3ccccc3nc2NS(=O)(=O)c2cccs2)cc1 | x | x | x | x | -5% | x
COc1ccc(NS(=O)(=O)c2ccc(S(=O)(=O)N3CCOCC3)cc2)cc1 | 0% | 16µM* | 1% | 0% | -17% | -2%
CO/N=C(\C(=O)N[C@@H]1C(=O)N2C(C(=O)O)=C(CSc3nc(=O)c(O)nn3C)CSC12)c1csc(N)n1 (stereo partly specified) | x | x | 7.1µM* | x | x | x
Cc1ccc(Cn2cc(CN3CC(N4CCN(Cc5ccccc5F)CC4)CS3(=O)=O)nn2)cc1 (stereo unspecified) | x | -3% | x | x | 10% | x
Cc1noc(C)c1Cc1c(C(=O)NC2CCc3n[nH]c(=O)n3CC2)noc1C (stereo unspecified) | x | x | x | x | -1% | x
Clc1cccc(-c2nn3c(-c4cccc(Cl)c4)nnc3s2)c1 | x | x | 0% | x | x | x
COc1nccnc1NS(=O)(=O)c1ccc(NC(=S)NC(=O)c2ccc(F)cc2)cc1 | 1% | 1% | 1% | -1% | 35µM* | -15%
SMILES | TSG101-PTAP inh | ClpP mod | TDP1 inh | Rango complex inh | 12-LOX inh | Rango dissoc inh
COc1ccc(NC(=O)C(=O)NCc2ccccc2)c(OC)c1 | x | x | x | x | -21% | x
O=C(c1cc2c(s1)CCC2)N1CCN(c2ncccn2)CC1 | x | x | x | x | -8% | x
COc1ccc(-c2cc(NC(=O)c3cccnc3)n(C3CCS(=O)(=O)C3)n2)cc1 (stereo unspecified) | x | x | x | x | 7% | x
O=C(N=C1SC2CS(=O)(=O)CC2N1c1c(Cl)cccc1Cl)C1CC1 (stereo unspecified) | -12% | -1% | 0% | 3% | 10% | -1%
Cc1ccc(/C=C/S(=O)(=O)NCCC(=O)O)cc1 | x | x | x | x | -4% | x
O=C(CCN1C(=O)C2C3C=CC(C3)C2C1=O)NCc1cccnc1 (stereo unspecified) | -1% | 13µM* | 0% | -1% | 0% | 2%
Cc1ccc(-c2noc(-c3cn(CC(=O)NCc4cccs4)c4nc(C)ccc4c3=O)n2)cc1 | x | x | x | x | -1% | x
COc1ccc(C(=O)NNC(=S)NC(=O)c2ccco2)cc1 | 0% | 1% | 9% | 0% | 0% | 17%
CCOC(=O)N1CCc2cc(OC)c(OC)c3c2c1cc1cc(OC)c(OC)cc13 | -3% | 28µM* | x | -4% | u | -3%
CCOc1cc(CNc2ccc(N3CCOCC3)cc2)cc(Br)c1OCC | -1% | 2% | 11% | -1% | 32µM* | -8%
Clc1cc(NCCc2ccccn2)n2nccc2n1 | x | x | x | x | 42%[176 µM] | x
Cc1ccc(NC(=O)CCC(=O)c2ccc(F)cc2)cc1Cl | 2% | 25µM* | 4% | -5% | 43% | 27%
Nc1nc(=S)c2ncn(C3CCCCC3)c2[nH]1 | 0% | x | x | 2% | 50µM* | 21%
N#CCc1ccc(OCCCN2CCC(C(O)(c3ccccc3)c3ccccc3)CC2)cc1 | x | -2% | x | x | u | x
CCc1cc2c(-c3ccccc3)cc(=O)oc2cc1OC(=O)c1cccs1 | -1% | -8% | 3% | u | -6% | 5.2µM*
CCOC(=O)c1cc(-c2ccc(OC(F)F)cc2)nc2nc(SC)[nH]c(=O)c12 | -7% | x | 3% | -1% | -4% | 18%
Cc1ccccc1S(=O)(=O)N1CCC(n2cnnc2C(C)C)CC1 | x | x | x | x | 11% | x
CC(C)C#Cc1ccc2c(c1)O[C@@H](CN(C)C(=O)c1cnccn1)[C@@H](C)CN([C@@H](C)CO)S2(=O)=O | x | 0% | x | x | u | x
FC(F)(F)c1nc2nncn2c2c1CCCCC2 | -10% | 32µM* | 5% | -1% | -4% | -17%
CC(CN1CCCCC1)NC(=O)c1scnc1-c1ccccc1 (stereo unspecified) | x | 0% | x | x | 5.6µM* | x
